Data reported in PubChem BioAssay AID1210 (NMMLSC, 2008).
The source made the active and inactive calls.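 Rule for the calls: active = blocks over 70% of labeled estradiol binding at 10 µM, or over a set limit at 100 nM; inactive = the rest.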

Target: Estrogen receptor beta (Homo sapiens) (UniProt Q92731)
Assay: ERbeta ligand binders by competition, primary screen, cell-based, Cos7 ERbeta-GFP, flow cytometry (AID 1210);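 note: 0% = DMSO vehicle wells and 100% = complete loss of labeled estradiol signal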
Conditions: fluorescent estrogen binding, stronger effect = higher value
[1] = ligand binding inhibition, at 0.1 µM

Chain of Estrogen receptor beta (Homo sapiens) (Q92731 whole entry, looked up): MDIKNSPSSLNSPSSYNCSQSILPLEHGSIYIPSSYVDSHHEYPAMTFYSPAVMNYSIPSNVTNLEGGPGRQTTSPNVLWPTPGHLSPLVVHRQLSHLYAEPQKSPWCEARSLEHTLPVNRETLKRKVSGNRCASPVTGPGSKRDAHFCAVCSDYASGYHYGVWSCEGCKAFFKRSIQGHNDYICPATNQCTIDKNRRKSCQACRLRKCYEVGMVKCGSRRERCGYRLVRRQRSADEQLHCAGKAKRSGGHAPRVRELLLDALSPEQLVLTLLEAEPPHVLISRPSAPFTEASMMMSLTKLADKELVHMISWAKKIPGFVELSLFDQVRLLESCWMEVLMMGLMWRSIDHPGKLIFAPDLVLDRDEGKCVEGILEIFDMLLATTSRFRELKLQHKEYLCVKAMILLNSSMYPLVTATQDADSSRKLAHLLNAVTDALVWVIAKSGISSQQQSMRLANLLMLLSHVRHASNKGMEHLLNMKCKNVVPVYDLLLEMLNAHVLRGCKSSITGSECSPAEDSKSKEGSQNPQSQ

SMILES | inhibition (at 10 µM) | inhibition [1]
COc1ccc(Cl)cc1NC(=O)c1ocnc1C | 50% (inactive) | 3%
CC1Cc2ccccc2N1C(=O)CSc1nnc(-c2ccc(S(=O)(=O)N3CCCC3)cc2)o1 (configuration not stated) | 54% (inactive) | 19%
Cc1cc(C2(c3ccc(O)c(C)c3)OC(=O)c3ccccc32)ccc1O | 73% (active) | 29%
CCn1c(SCC(=O)Nc2ccc3c(c2)oc2ccccc23)nnc1-c1ccc(N)cc1 | 56% (inactive) | 18%
Cc1nn(-c2ccccc2)c(C)c1NC(=O)Cc1cccs1 | 67% (inactive) | 25%
COc1cccc(C(=O)NC2CCN(C(=O)N3c4ccccc4Sc4ccccc43)CC2)c1 | 43% (inactive) | 17%
O=C(O)c1cc(Cl)c2c(c1)[C@@H]1C=CC[C@@H]1[C@H](c1ccc(S(=O)(=O)N3CCOCC3)cc1)N2 | 45% (inactive) | 8%
COc1ccccc1-c1nnc2n1N=C(c1ccc(O)c(O)c1)CS2 | 69% (inactive) | 21%
COc1ccc2c(c1)c(=O)oc1cc(OCC(=O)NC3CCCCC3)ccc12 | 31% (inactive) | 22%
COc1ccc(C2CC(c3ccccc3)=NN2c2ccc(N)cc2)cc1 (configuration not stated) | 69% (inactive) | 23%
COCCNC(=O)c1c(N)n(/N=C/c2cccs2)c2nc3ccccc3nc12 | 29% (inactive) | 32%
ON=C1/C(=N\O)CC2(C/C1=N/O)OCCO2 | 28% (inactive) | 31%
Cc1nnc(NC(=O)CSc2nc3c(c(=O)n2CCc2ccccc2)SC(C)C3)s1 (configuration not stated) | 45% (inactive) | 34%
Cc1cc(N)ccc1N=Nc1c(C)n(C)n(-c2ccccc2)c1=O | 15% (inactive) | 31%
O=c1oc2ccccc2cc1-c1ccc(O)cc1O | 42% (inactive) | 21%
COc1ccc(C(Nc2ccccn2)c2oc(CO)cc(=O)c2O)cc1 (configuration not stated) | 75% (active) | 40%
O=S(=O)(NCC(O)COCc1ccco1)c1cccs1 (configuration not stated) | 12% (inactive) | 20%
CC(C)(C)c1nnc2sc(SC/C(O)=C(\C#N)c3nc4ccccc4[nH]3)nn2c1=O | 31% (inactive) | 15%
CN(C)C(=O)c1ccc2c(c1)C1C3CCC(C3)C1C(c1ccccc1)N2 (configuration not stated) | 0% (inactive) | 51%
CN(CC(=O)NC(=O)NCc1ccco1)Cc1nc2ccccc2c(=O)[nH]1 | 14% (inactive) | 53%
COC(=O)c1c(-c2ccncc2)csc1NC(=O)c1ccoc1C | 52% (inactive) | 1%

SMILES | inhibition (at 10 µM) | inhibition [1]
O=C1Nc2ccccc2SC(c2ccccc2)C1O (configuration not stated) | 56% (inactive) | 26%
Cc1cc(C)cc(OCC(=O)Nc2ccc(N3CCCC3)cc2)c1 | 71% (active) | 37%
COc1ccc2c(c1)C1C=CCC1C(c1cc3c(cc1Br)OCO3)N2 (configuration not stated) | 0% (inactive) | 41%
Cc1ccc(S(=O)(=O)N2CCCCC2)cc1C(=O)Nc1ncn[nH]1 | 13% (inactive) | 23%
CN(C)c1ccc(N=Cc2ccco2)cc1 | 47% (inactive) | 14%
COc1ccc(C2C=C(c3ccc(Cl)cc3)Nc3nc(NC(C)=O)nn32)cc1 (configuration not stated) | 16% (inactive) | 21%
CN(C(=S)Nc1cccnc1)c1ccc(O)cc1 | 14% (inactive) | 54%
COc1ccccc1/C=c1\sc2nc(-c3ccco3)nn2c1=O | 60% (inactive) | 21%
COc1cc(NC(=O)c2cccs2)c(C(=O)OCC(=O)NC(=O)NCc2ccccc2)cc1OC | 8% (inactive) | 17%
O=c1cc(-c2ccccc2Cl)oc2c(Br)ccc(O)c12 | 33% (inactive) | 19%
O=C1NCCCC2c3cc(O)c4ccccc4c3OC12N1CCCCC1 (configuration not stated) | 56% (inactive) | 27%
Oc1ccc(/C=C/c2nc(-c3ccccc3O)n(-c3ccccc3)n2)cc1 | 44% (inactive) | 31%
O=C(COC(=O)c1cccc(S(=O)(=O)N2CCc3ccccc3C2)c1)NCc1ccco1 | 29% (inactive) | 5%
CCc1ccc2c(c1)[C@H]1OCC[C@H]1[C@@H](c1cccs1)N2 | 0% (inactive) | 65%
O=C(Nc1cc(C(F)(F)F)ccc1N1CCOCC1)C1Cc2ccccc2CN1C(=O)c1ccco1 (configuration not stated) | 73% (active) | 13%
O=C(CCCn1c(=S)[nH]c2ccccc2c1=O)N1CCN(c2cccc(Cl)c2)CC1 | 73% (active) | 28%
Cc1cccc(N2CCN(C(=O)c3cc4c(=O)n(C)c5ccccc5c4n3C)CC2)c1C | 46% (inactive) | 27%
CCN(c1ccccc1)S(=O)(=O)c1ccc2[nH]cc(C(=O)NCCOC)c(=O)c2c1 | 35% (inactive) | 30%
O=C(Nc1nccs1)c1nc(-c2ccccc2)n(-c2ccccc2)n1 | 38% (inactive) | 22%
Cc1ccccc1NC(=O)CSc1nnc(-c2ccco2)c(-c2ccco2)n1 | 31% (inactive) | 27%
CC(=O)c1ccc(NC(=S)N2CCCC(CO)C2)cc1 (configuration not stated) | 49% (inactive) | 13%

SMILES | inhibition (at 10 µM) | inhibition [1]
O=S(=O)(NCCc1csc(-c2cccnc2)n1)c1ccc(Cl)s1 | 69% (active) | 78%
Cc1cc(O)ccc1C1(c2ccc(O)cc2C)OC(=O)c2ccccc21 | 36% (inactive) | 10%
Cc1cs/c(=N\N=C\c2ccc(O)cc2)n1Cc1ccco1 | 45% (inactive) | 21%
COc1ccc(C2CC(c3ccccc3)=NN2C(=O)CSc2nccc(=O)[nH]2)cc1 (configuration not stated) | 33% (inactive) | 37%
C=CCn1c(=O)c(C#N)cc2c(=O)n3ccccc3nc21 | 39% (inactive) | 22%
CCOC(=O)c1ccc(NC(=O)CSc2nc(C)cc(=O)[nH]2)cc1 | 30% (inactive) | 2%
COc1ccc(/C=N/NC(=O)c2nc(-c3ccccc3)n(-c3ccccc3)n2)c(O)c1 | 45% (inactive) | 33%
O=c1nc2s/c(=C\c3ccco3)c(=O)n2nc1Cc1ccc(F)cc1 | 16% (inactive) | 35%
Cc1oc(-c2ccc(Cl)cc2)cc1-c1nn2c(-c3ccoc3C)nnc2s1 | 57% (inactive) | 29%
CC1CCN(S(=O)(=O)c2ccc(NC(=O)Cc3cccs3)cc2)CC1 | 36% (inactive) | 33%
COc1ccc2c(c1OC)C(=O)N1N=C(c3ccc(O)cc3)CC21 (configuration not stated) | 21% (inactive) | 39%
COc1ccc(CNC(=O)COC(=O)c2cc(-c3ccco3)nc3ccccc23)cc1 | 18% (inactive) | 8%
O=C1C2C3C=CC(C3)C2C(=O)N1c1cccc2cccnc12 (configuration not stated) | 55% (inactive) | 51%
CSc1ccccc1NC(=O)c1noc2c1CCC2 | 26% (inactive) | 12%
CC(C)C1Nc2ccc(S(N)(=O)=O)cc2C2C=CCC21 (configuration not stated) | 57% (inactive) | 20%
C=CCn1c(COc2ccccc2F)nnc1SCC(=O)NC(=O)NCc1ccco1 | 24% (inactive) | 2%
Cc1ccc2[nH]c(=O)c(C3C(C#N)=C(N)Oc4c3ccc3cccnc43)cc2c1 (configuration not stated) | 44% (inactive) | 24%
COc1ccc(C2CC(c3c(-c4ccccc4)c4cc(Cl)ccc4[nH]c3=O)=NN2S(C)(=O)=O)cc1OC (configuration not stated) | 1% (inactive) | 64%
O=C1c2ccccc2C(=O)N1CCCc1nc2ccccc2c(=O)n1CCCn1ccnc1 | 61% (inactive) | 20%
Oc1ccc(-c2cn3c(n2)SCC3)cc1 | 64% (inactive) | 10%
NC(=S)n1[nH]c(-c2ccc([N+](=O)[O-])cc2)c(N=Nc2ccc(O)cc2)c1=O | 35% (inactive) | 15%

SMILES | inhibition (at 10 µM) | inhibition [1]
COc1cc(C2C(C#N)=C(N)Oc3cc(C)oc(=O)c32)cc2c1OCO2 (configuration not stated) | 32% (inactive) | 46%
Cc1nn(-c2ccccc2)c2sc(C(=O)c3c(N)n(C)c(=O)n(C)c3=O)cc12 | 22% (inactive) | 32%
CC1CCc2c(sc(NC(=O)c3ccc(Cn4cc([N+](=O)[O-])cn4)o3)c2C#N)C1 (configuration not stated) | 19% (inactive) | 58%
Oc1ccc(N=Cc2ccc(O)c(O)c2)cc1 | 34% (inactive) | 20%
O=C(O)c1ccc(NS(=O)(=O)c2ccc3c(c2)C2C=CCC2C(c2ccccc2F)N3)cc1 (configuration not stated) | 7% (inactive) | 9%
O=C(Cn1nnc(-c2ccc3c(c2)OCO3)n1)NCc1ccco1 | 46% (inactive) | 24%
O=c1cc(O)c2c(=O)n(-c3ccccc3)c3c(c2o1)CCCCCC3 | 59% (inactive) | 2%
Cc1c(N=Cc2ccc(O)c(Br)c2)cccc1[N+](=O)[O-] | 33% (inactive) | 34%
COc1cccc2sc(Nc3nnc(-c4ccc(F)cc4)o3)nc12 | 33% (inactive) | 17%
Cc1ccc(S(=O)(=O)Cc2ccc(C(=O)N3CCc4ccccc4C3)o2)cc1 | 43% (inactive) | 10%
O=C(O)C1Nc2c(O)cc(Cl)c([N+](=O)[O-])c2C2C=CCC12 (configuration not stated) | 31% (inactive) | 18%
Cc1c(C(=O)OCc2ccccc2)[nH]c2c1C(=O)CC(c1ccco1)C2 (configuration not stated) | 45% (inactive) | 17%
O=C(Nc1ccc(O)cc1C(=O)O)c1ccc2c(c1)C(=O)N(Cc1ccco1)C2=O | 52% (active) | 72%
CCN(c1ccccc1)S(=O)(=O)c1cc(C(=O)O)ccc1C | 2% (inactive) | 13%
Cc1cc(=O)oc2c(CN3CCC(C)CC3)c(O)c(Cl)cc12 | 20% (inactive) | 11%
N#Cc1ccc(-c2cccnc2)nc1SCC(=O)Nc1sc2c(c1C#N)CCC2 | 0% (inactive) | 10%
COC(=O)c1cc(-c2c(C)oc3cc(O)ccc3c2=O)c(C)o1 | 12% (inactive) | 1%
O=C1C=CC(O)(c2cc(=O)c3c(O)cc(O)cc3o2)C=C1 | 29% (inactive) | 8%
